Data from the supplement of paper PMC11417369.
± gives the standard deviation of the averaged measurements. Over roughly 25,000 sequences, “ln(normalized median fluorescence intensity)” has its median near 7.9; the highest 2% begin near 11. The sample as a whole holds a higher share of the highest values than the screen did.

system: PfAP2-I AP2 domain 3 (GST-tagged); assay: gcPBM binding intensity (ln(normalized median fluorescence intensity)); higher = stronger DNA binding
Procedure, shortened: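 Binding intensity values are the highest Masliner-normalised natural-log median intensity among replicate spots of either probe orientation. The binding step lasted 1 h in 1× PBS with 1% milk, 0.2 mg/ml BSA, 0.5% salmon testes DNA and 0.03% Triton X-100, using GST-tagged P. falciparum DNA-binding domains expressed in E. coli on an Agilent 4 × 180k array of primer-extended double-stranded 36-bp intergenic genomic probes plus negative controls. Alexa488 anti-GST antibody and a 488 nm scan detected bound protein.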

Row | Sequence | gcPBM binding intensity (ln)
1 | GTATTTATAATACGGCGTACATAAAAAAAAAAAAAA [XGTACX_site3705] | 8.14 ± 0.45
2 | CATATATATATATGAACACACAAAAAGAATATTTCC [CACACA_site1493] | 7.62 ± 0.63
3 | GAAATAAAAAGAAATGCATGTAATTTTTTTTTTTTT [TGCATGCA_site928] | 7.61 ± 0.83
4 | TTTTTGTGCATTGATTGTACTTTCTAGGATTATTAA [XGTACX_site7070] | 10.16 ± 0.049
5 | AATTATTGTGAAGGGAAAACAAAAAAGTTTATAATT [CACACA_negctrl_site1337] | 8.01 ± 0.72
6 | TATATATATAAATACACACACACCGTCCGTGTTAAA [CACACA_site5623] | 8.54 ± 0.53
7 | TCCTTTTTACTACTAGTGCATTATTTACAAGGTCCG [GTGCAC_site9441] | 11.4 ± 0.68
8 | TAATATATGTATTGCACACCTATAACCATTATTTCT [CACACA_site1498] | 10.2 ± 0.38
9 | TTTAAAATAAATTAATAGAACAAAAATAAAATGATT [GTGCAC_negctrl_site375] | 7.78 ± 0.67
10 | CATATGTTATATGTAGTGCATTACTATAGGATTTAT [GTGCAC_site9860] | 11.4 ± 0.64
11 | TTTAACTTTTATATAACACACATATTGTAATTATGT [CACACA_site6486] | 7.92 ± 0.33
12 | ATTTTTCTAAAATACTGTACAAAGGTGCATAAAAAG [XGTACX_site4425] | 11.8 ± 0.87
13 | GTTGTGTAATTCGTAACACACATAAAATATATATAA [CACACA_site6059] | 7.76 ± 0.48
14 | AGATATAATAAATATACACACATATATATATATATA [CACACA_site962] | 9.2 ± 0.76
15 | TCTTTCTCTCTTCAAAGTACATATAATATATACTTC [XGTACX_site7982] | 7.88 ± 0.52
16 | AGAATTTTATTATATTGTACTTTTTATAAACCTTGT [XGTACX_site7495] | 7.7 ± 0.71
17 | TTTTTTTCATAAGAAGCACACAAAAAATGATAGAGA [CACACA_site8401] | 8.29 ± 0.4
18 | AAAGCACCCATGCACACACACAAAGGAAAAGAAAAA [CACACA_site6249] | 8.32 ± 0.38
19 | TTTATTTATCTTTACGCACACACTTGCATGTACAAA [CACACA_site1118] | 9.455 ± 0.021
20 | AATATAATATAATGCACACATAAAAAAAAAATCAAA [CACACA_site122] | 11.2 ± 1
21 | GAAATAATTTCATATACACACATATACATACATACA [CACACA_site1358] | 8.44 ± 0.72
22 | TATATACGCAAACACACACACACATACACCCACATA [CACACA_site1724] | 8.09 ± 0.31
23 | AGGAAAATTTTATTTGCACACATTATTACGTCTAAA [CACACA_site2337] | 9.9 ± 0.4
24 | GTGTTAAATTTTTGAACATGCAAGTTTTATTATTGA [TGCATGCA_site478] | 7.58 ± 0.56
